Source: PubChem BioAssay (National Center for Advancing Translational Sciences (NCATS))
Shown are actives, neighbours in structure and some others; about 19% of the full set was active somewhere.
SW480 rereplic – induces DNA re-replication in SW480 colon adenocarcinoma cells; Potency, µM (highest dose often 46.1 µM), without a hit: at the top dose re-replication activation, usual class: activators; AID 624297; SW480 DNA re-replication, Hoechst DNA content imaging, 48 h; hit rate 1.8% among 340,000; further: potency means the concentration at half of the fitted maximal effect; % of control where 0% means no effect; nearly all actives have a fitted effect of over 55% in size
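First, 250 cells per well were seeded. Next, compound or vehicle (23 nL) was pinned in, plates sat 48 hr at 37 C. Finally Hoechst was added for 40 min before fluorescence scanning.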
MCF10A rereplic – inducers of DNA re-replication in MCF 10A breast cells; AID 624296; Potency, µM (highest dose often 46.1 µM), inactives show at the highest dose activity, positive = re-replication, actives largely listed as activators; MCF 10A DNA re-replication, Hoechst nuclear intensity, 48 h; hit rate 2.9% among 350,000; further: potency means the concentration at half of the fitted maximal effect; % of control where 0% means no effect; nearly all actives have a fitted effect of over 50% in size
BCR signal inh – inhibitors of chronic active B-cell receptor signaling | hit rate 0.05% among 340,000 | AID 493014 | Potency, µM (titrated, usually from 46.1 µM), inactives show at the highest dose activity change, negative = inhibition, hits mostly inhibitors | ABC-DLBCL IkBa-CBG/CBR reporter, luminescence ratio, 4 h; active means well fitted inhibition curve with a large enough effect in the signal ratio, with a control signal flat, not every such curve was filed as active; inconclusive means small, poorly fitted or top-dose-only effect, or effect the other way, or a change in a side signal; the % refers to the signal ratio;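 further: potency means the concentration at half of the fitted maximal effect; plate controls were basal doxycycline-induced cells for no effect and cells given 10 µM MG132 for full effect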
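Concentration-response series (up to 46 uM) were applied to TMD8 dual-reporter cells for 4 h at 37C with doxycycline. Green/red ratio, after filter-overlap correction, defined %Activity; red signal alone was normalised to basal cells and zero luminescence.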
TDP1 cell noCPT – qHTS for Inhibitors of human tyrosyl-DNA phosphodiesterase 1 (TDP1): qHTS in cells in absence of CPT; DT40 Tdp1-/- hTDP1 cells, no CPT, ATP luminescence, 48 h; Potency, µM (highest dose often 46.2 µM), for inactives: top-dose activity change, negative = growth inhibition, hits mostly inhibitors; hit rate 15% among 420,000; further: potency means the concentration at half of the fitted maximal effect; on the % scale 0 is the no-effect control and ±100 the full control effect; nearly all actives have a fitted effect of over 55% in size
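Chicken DT40 Tdp1-/- cells complemented with human TDP1, screened without camptothecin (DMSO vehicle only), 400 cells/well. Compounds pin-transferred, cells incubated at 37 °C for at least 48 hr. Growth read as ATP-dependent luminescence (CellTiter-Glo, 30 min at RT).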
IL-1B inflam inh – blocks inflammasome-driven IL-1 beta release | hit rate 4.7% among 360,000 | activity change, % at 57.5 µM | THP-1 LPS/ATP IL-1B secretion, AlphaLISA, 16 h; stronger effect = lower value; in the data active means activity change below about -50%; inconclusive means mostly about -30% to -49%; further: on the % scale 0 is the no-effect control and ±100 the full control effect
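Secreted IL-1B measured by AlphaLISA bead assay after 16 h compound exposure of THP-1 cells; compounds (final up to 57.5 uM) added 1 h before LPS (250 ng/mL) and ATP (1.25 mM) stimulation; lower signal means less secretion.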
TDP1 cell CPT – growth inhibition of DT40 Tdp1-/-;hTDP1 cells with camptothecin (screen for TDP1 inhibitors); chicken DT40 Tdp1-/-;hTDP1 cells + 20 nM CPT, ATP luminescence, 48 h; Potency, µM (top dose mostly 46.2 µM), for the others: at the highest dose activity change, negative = growth inhibition, most hits filed as inhibitors; AID 686979; hit rate 12% among 420,000; further: potency means the concentration at half of the fitted maximal effect; on the % scale 0 is the no-effect control and ±100 the full control effect; nearly all actives have a fitted effect of over 55% in size
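Chicken DT40 Tdp1-/- cells stably complemented with human TDP1 were seeded at 400 cells/well in medium containing 20 nM camptothecin, exposed to pin-transferred compounds, and grown at 37 °C for at least 48 hr. Viability was read as ATP luminescence.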
Numbers without * were called inactive; i = inactive; ? = inconclusive; / = no result given. Unless noted, the call rests on the fitted dose curve; in most records, active means well fitted curve in the direction sought with a large enough effect; inconclusive means small, poorly fitted or top-dose-only effect, or another doubt; inactive means no such curve, though single readings can be large; an effect the other way counts as inactive or inconclusive.

SMILES	SW480 rereplic	MCF10A rereplic	BCR signal inh	TDP1 cell noCPT	IL-1B inflam inh	TDP1 cell CPT
Cc1ccccc1NC(=O)c1ccc(CN2CCc3ccccc3C2)cc1	-2%	?	-2%	?	-15	?
Cc1ccc(C2OC(=O)C=C2c2ccccc2)cc1 (centres undefined)	-3%	13%	15%	?	-14	?
Clc1nc(CN2CCCCC2)nc2sc3c(c12)CCC3	13%	?	?	18µM*	/	?
COc1ccc(S(=O)(=O)NCC(=O)NCCc2ccc(OC)c(OC)c2)cc1	-33%	-4%	/	-29%	-22	-8%
O=C(NCCCO)C(=O)NCC(c1ccc2c(c1)OCO2)N1CCOCC1 (centres undefined)	/	/	/	-1%	/	-6%
CCCN(CC(=O)Nc1ccccc1C)C(=O)C1CC(=O)N(c2ccccc2C(C)CC)C1 (centres undefined)	-4%	1%	-2%	-6%	11	-2%
COCc1cn(CC(C)n2c(=O)c3ccccc3n2Cc2cc(C(C)C)no2)nn1 (centres undefined)	/	/	/	3%	8	18%
COc1ccc(NC(C)C(=O)N/N=C/c2ccc([N+](=O)[O-])s2)cc1 (centres undefined)	?	11%	-3%	23µM*	-9	16µM*
Cc1ccc(C(C(=O)Nc2ccc3c(c2)OCO3)N(C)C(=O)/C=C\c2ccc3c(c2)OCO3)cc1 (centres undefined)	-1%	?	-1%	?	-22	?
COC(=O)c1cnn2c(C(F)(F)F)cc(-c3ccc(F)cc3)nc12	-6%	?	8%	-24%	35	2%
Cc1cc(N2CCN(C)CC2)nc2ccc(NC(=S)NCCC(C)C)cc12	121%	?	-6%	15µM*	-6	23µM*
CC(NC(=O)c1cc(S(=O)(=O)N(C)C)ccc1Cl)C1CC2CCC1C2 (centres undefined)	1%	9%	-1%	9.2µM*	21	16µM*
COC(=O)[C@@]1(Cc2ccccc2)[C@H]2C(=O)N(C)C(=O)[C@H]2[C@H]2CN=C(SC)N21	?	-1%	0%	-3%	23	8%
COc1ccc(Br)c2c1-c1nc(NC(=O)c3ccccc3F)sc1C2	/	/	/	18µM*	/	21µM*
Cn1cc(CN2CCC(C(=O)NC(c3ccc(-c4ccccc4)cc3)c3cnccn3)CC2)c2ccccc21 (centres undefined)	/	/	/	16µM*	0	13µM*
COc1cccc(NC(=O)c2ccccc2N2C(=O)C3C4C=CC(C4)C3C2=O)c1 (centres undefined)	2%	0%	1%	-17%	-17	-2%
CNC(=S)N1CCN(CCNC2=CC(=O)CC(C)(C)C2)CC1	-15%	?	?	14%	18	5%
CC1CN(C(=S)Nc2ccccc2C(F)(F)F)CC(C)O1 (centres undefined)	-3%	0%	7%	5%	i	3%
CCCC(=O)N1CCC1(C)C(=O)NS(=O)(=O)c1cccc(C)c1 (centres undefined)	/	/	/	-2%	34	-5%
O=S(=O)(c1ccc(Br)cc1)N1CCN(c2ccc3nnc(-c4ccccc4)n3n2)CC1	-1%	0%	?	21µM*	14	18µM*
CC(=C1C(=O)c2ccccc2C1=O)N1CCN(c2ccc(F)cc2)CC1	5%	-4%	?	-27%	4	1%
CCCCN1C(=O)C(O)(CC(=O)c2ccccc2OC)c2ccccc21 (centres undefined)	-2%	29%	-1%	-4%	19	-2%
NC(COCc1ccccc1)c1csc(Nc2nncc3ccccc23)n1 (centres undefined)	/	/	/	21µM*	?	?
c1ccc(-c2ccc(N3CCCC4(CCNCC4)C3)cc2)cc1	/	/	/	2.6µM*	/	5.8µM*
C#CCOCCOCCOCCNc1nc(N2CCN(C(=O)CCCCCCCCCCNC(=O)Cn3cc(CCCCCN)nn3)CC2)nc(N2CCN(C(=O)CCCCCCCCCCNC(=O)[C@H]([C@@H](C)CC)n3cc(CCCCCN)nn3)CC2)n1	-6%	17%	3%	?	-106*	23µM*
SMILES	SW480 rereplic	MCF10A rereplic	BCR signal inh	TDP1 cell noCPT	IL-1B inflam inh	TDP1 cell CPT
CCOC(=O)N1CCN(C(=O)C[C@@H]2C[C@@]3(C(=O)OC)CCCCC=C3N(CCc3ccc(OC)c(OC)c3)C2=O)CC1	/	/	/	?	-9	?
COc1cc(/C=N/NS(=O)(=O)c2ccc(Br)cc2)ccc1O	?	2%	-3%	4%	24	3%
Cc1ccc(-c2csc(N=C(N)N)n2)cc1	?	?	-11%	?	-61*	-21%
CCOC(=O)C1CCN(c2cc3c(cc2NC(=O)c2cc(OC)ccc2Br)n(C)c(=O)n3C)CC1	?	9%	1%	12µM*	0	16µM*
Cc1ccccc1C(=O)NC(C(=O)Nc1nc2c(s1)CCCC2)C(C)C (centres undefined)	4%	?	-11%	26µM*	-12	26µM*
CCN1C(=O)CC(Sc2ccccc2C(=O)O)C1=O (centres undefined)	?	?	22%	4%	0	2%
CC1(C)CC(NC(=O)c2cc(Cl)ccc2Cl)CC(C)(C)N1	9.2µM*	2%	0%	3%	-5	10%
COc1ccc(C(=O)C2CCN(CC(=O)Nc3ccc(C)cc3)CC2)cc1	-7%	?	10%	29µM*	-10	-22%
CCc1cccc(NC(=O)Cn2cc(C=O)c3ccccc32)c1	1%	3%	?	10µM*	18	9.2µM*
CCOC(=O)c1sc2nc3c(SCCC#N)cc(C(=O)c4cc(F)ccc4O)cn3c(=O)c2c1C	19%	18%	-3%	?	2	?
CCOc1ccccc1N(CC(=O)Nc1cccnc1)S(C)(=O)=O	-7%	0%	?	6%	17	2%
COc1ccc(CNc2ncnc3sccc23)cc1OC	5%	11%	-3%	7.3µM*	19	8.2µM*
CCOc1cc(C)nc(N2CCC(C(=O)NCC3CCCO3)CC2)n1 (centres undefined)	-2%	6%	/	-19%	8	-6%
